Results: publication PMC7862700, “An all-to-all approach to the identification of sequence-specific readers for epigenetic DNA modifications on cytosine”

Tests used:
Assay in all cases: DAPPL (digital affinity profiling via proximity ligation, sequencing); 10 mM Tris-HCl pH 7.5, 50 mM NaCl, 1 mM DTT, 4% glycerol, room temperature, 30 min; GST-TFs on glutathione beads, 16-mer random dsDNA library, 0.1% formaldehyde crosslink after washing; high values mean tight binding
FLI1 = target: T1, FLI1 (Homo sapiens, UniProt Q01543 1-452); conditions: protein: recombinant; tags: N-terminal GST; dsDNA, one strand shown
T1 sequence: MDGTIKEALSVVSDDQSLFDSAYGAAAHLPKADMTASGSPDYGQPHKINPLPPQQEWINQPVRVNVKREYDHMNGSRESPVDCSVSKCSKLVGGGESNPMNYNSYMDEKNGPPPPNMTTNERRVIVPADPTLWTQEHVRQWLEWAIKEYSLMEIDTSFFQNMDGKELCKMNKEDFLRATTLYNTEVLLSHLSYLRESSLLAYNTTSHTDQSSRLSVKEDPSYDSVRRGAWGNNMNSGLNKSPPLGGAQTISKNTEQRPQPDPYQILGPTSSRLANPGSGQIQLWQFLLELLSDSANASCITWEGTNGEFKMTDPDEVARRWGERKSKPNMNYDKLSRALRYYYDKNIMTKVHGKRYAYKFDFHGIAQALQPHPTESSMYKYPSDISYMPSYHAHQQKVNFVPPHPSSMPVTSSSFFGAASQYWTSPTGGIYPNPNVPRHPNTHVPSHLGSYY
In short: (§1)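 Sequencing on an Illumina NextSeq500 followed washing, crosslinking with 0.1% formaldehyde, proximity ligation (BsaI/T4 ligase, 1 h, 37 °C) and PCR amplification of pools that had been incubated for 30 min at room temperature with 200 nmole of a random double-stranded 16-mer DNA library in Tris/NaCl/DTT/glycerol buffer. Each pool held DNA-barcoded human transcription factors, expressed in yeast as GST fusions and captured on glutathione beads, plus a tag-only sample. Binding signal is a hexamer's read frequency for a factor divided by its frequency in the tag-only sample.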

ELK1 = target: T2, ELK1 (Homo sapiens, UniProt P19419 1-428); conditions: protein: recombinant; tags: N-terminal GST; dsDNA, one strand shown
T2 sequence: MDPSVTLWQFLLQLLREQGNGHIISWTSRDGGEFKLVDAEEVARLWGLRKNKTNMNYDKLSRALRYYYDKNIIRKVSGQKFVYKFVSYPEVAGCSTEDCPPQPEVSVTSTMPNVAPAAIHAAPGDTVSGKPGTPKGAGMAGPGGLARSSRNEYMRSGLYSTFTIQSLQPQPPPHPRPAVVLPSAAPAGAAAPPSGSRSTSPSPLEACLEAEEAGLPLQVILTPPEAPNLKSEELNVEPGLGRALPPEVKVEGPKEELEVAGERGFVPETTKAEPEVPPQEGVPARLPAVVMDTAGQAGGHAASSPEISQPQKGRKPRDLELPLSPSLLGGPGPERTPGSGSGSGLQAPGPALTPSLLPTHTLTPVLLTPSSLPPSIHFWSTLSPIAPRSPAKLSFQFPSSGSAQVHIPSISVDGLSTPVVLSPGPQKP
In short: as §1

GABPA = target: T3, GABPA (Homo sapiens, UniProt Q06546 1-454); conditions: protein: recombinant; tags: N-terminal GST; dsDNA, one strand shown
T3 sequence: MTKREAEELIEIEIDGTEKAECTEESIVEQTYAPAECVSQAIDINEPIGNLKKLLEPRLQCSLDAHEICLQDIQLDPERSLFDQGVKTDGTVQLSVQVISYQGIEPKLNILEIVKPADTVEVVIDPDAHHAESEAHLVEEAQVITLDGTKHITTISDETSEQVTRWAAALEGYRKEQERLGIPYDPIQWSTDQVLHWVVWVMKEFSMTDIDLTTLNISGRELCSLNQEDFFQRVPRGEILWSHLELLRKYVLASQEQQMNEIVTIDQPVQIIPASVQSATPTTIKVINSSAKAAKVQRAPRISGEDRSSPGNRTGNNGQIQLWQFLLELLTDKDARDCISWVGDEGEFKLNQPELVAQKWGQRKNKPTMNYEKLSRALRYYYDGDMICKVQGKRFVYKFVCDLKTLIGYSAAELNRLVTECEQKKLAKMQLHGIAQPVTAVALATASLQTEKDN
In short: as §1

ERG = target: T4, ERG (Homo sapiens, UniProt P11308 1-479); conditions: protein: recombinant; tags: N-terminal GST; dsDNA, one strand shown
T4 sequence: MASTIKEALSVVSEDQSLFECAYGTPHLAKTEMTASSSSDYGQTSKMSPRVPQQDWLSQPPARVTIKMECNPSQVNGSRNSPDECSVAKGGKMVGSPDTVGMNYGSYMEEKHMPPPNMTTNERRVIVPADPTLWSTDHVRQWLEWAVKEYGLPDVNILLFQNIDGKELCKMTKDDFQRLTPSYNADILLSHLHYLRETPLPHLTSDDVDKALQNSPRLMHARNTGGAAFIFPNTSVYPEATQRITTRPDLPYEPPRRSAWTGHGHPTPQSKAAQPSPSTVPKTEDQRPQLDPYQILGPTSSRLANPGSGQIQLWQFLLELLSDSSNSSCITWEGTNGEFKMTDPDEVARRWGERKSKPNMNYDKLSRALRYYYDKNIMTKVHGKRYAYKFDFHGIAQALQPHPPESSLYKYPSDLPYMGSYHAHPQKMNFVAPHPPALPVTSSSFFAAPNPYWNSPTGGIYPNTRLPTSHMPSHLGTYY
In short: as §1

ELF1 = ELF1 (Homo sapiens, UniProt P32519 1-619); conditions: protein: recombinant; tags: N-terminal GST; dsDNA, one strand shown
In short: as §1

EHF = target: T5, EHF (Homo sapiens, UniProt Q9NZC4 1-300); conditions: protein: recombinant; tags: N-terminal GST; dsDNA, one strand shown
T5 sequence: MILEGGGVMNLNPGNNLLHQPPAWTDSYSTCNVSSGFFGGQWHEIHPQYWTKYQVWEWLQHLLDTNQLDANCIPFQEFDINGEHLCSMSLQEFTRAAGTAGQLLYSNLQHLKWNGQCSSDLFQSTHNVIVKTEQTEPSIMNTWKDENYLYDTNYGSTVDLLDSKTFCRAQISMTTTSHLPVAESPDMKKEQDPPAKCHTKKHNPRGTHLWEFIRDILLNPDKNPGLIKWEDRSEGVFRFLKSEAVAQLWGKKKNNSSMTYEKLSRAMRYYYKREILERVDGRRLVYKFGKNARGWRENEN
In short: as §1

SPI1 = SPI1 (Homo sapiens, UniProt P17947 1-270); conditions: protein: recombinant; tags: N-terminal GST; dsDNA, one strand shown
In short: as §1

SPIB = SPIB (Homo sapiens, UniProt Q01892 1-262); conditions: protein: recombinant; tags: N-terminal GST; dsDNA, one strand shown
In short: as §1

ELK3 = target: T6, ELK3 (Homo sapiens, UniProt P41970 1-407); conditions: protein: recombinant; tags: N-terminal GST; dsDNA, one strand shown
T6 sequence: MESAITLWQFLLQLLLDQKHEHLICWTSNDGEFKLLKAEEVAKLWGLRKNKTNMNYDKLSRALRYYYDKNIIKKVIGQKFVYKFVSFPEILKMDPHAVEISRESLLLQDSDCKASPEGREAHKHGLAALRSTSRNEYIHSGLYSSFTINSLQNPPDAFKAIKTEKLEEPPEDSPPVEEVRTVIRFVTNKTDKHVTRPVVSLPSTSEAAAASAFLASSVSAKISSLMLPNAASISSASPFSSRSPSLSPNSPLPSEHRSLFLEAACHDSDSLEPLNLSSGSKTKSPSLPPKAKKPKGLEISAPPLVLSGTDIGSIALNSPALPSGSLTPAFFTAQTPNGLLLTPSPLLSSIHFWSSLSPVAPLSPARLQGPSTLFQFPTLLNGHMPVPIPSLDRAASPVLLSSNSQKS
In short: as §1

FEV = target: T7, FEV (Homo sapiens, UniProt Q99581 1-238); conditions: protein: recombinant; tags: N-terminal GST; dsDNA, one strand shown
T7 sequence: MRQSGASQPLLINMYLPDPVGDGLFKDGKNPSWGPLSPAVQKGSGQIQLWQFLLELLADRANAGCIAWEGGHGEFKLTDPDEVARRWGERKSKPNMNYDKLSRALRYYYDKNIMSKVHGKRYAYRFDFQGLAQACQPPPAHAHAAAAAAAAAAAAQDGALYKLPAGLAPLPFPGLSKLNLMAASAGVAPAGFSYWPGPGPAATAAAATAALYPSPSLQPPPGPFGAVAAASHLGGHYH
In short: as §1

ETV5 = ETV5 (Homo sapiens, UniProt P41161 1-510); conditions: protein: recombinant; tags: N-terminal GST; dsDNA, one strand shown
In short: as §1

HSF1 = HSF1 (Homo sapiens, UniProt Q00613 1-529); conditions: protein: recombinant; tags: N-terminal GST; chain copies: 3; dsDNA, one strand shown
In short: as §1

SPIC = target: T8, SPIC (Homo sapiens, UniProt Q8N5J4 1-248); conditions: protein: recombinant; tags: N-terminal GST; dsDNA, one strand shown
T8 sequence: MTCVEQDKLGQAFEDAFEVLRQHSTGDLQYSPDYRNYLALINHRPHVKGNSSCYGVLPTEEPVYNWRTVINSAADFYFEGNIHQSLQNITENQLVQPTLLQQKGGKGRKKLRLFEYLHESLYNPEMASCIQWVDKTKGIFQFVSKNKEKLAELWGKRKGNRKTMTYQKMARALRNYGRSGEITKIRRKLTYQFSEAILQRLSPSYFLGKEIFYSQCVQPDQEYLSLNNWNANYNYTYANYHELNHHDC
In short: as §1

ELF4 = ELF4 (Homo sapiens, UniProt Q99607 1-663); conditions: protein: recombinant; tags: N-terminal GST; dsDNA, one strand shown
In short: as §1

ELK4 = target: T9, ELK4 (Homo sapiens, UniProt P28324-2 1-405); conditions: protein: recombinant; tags: N-terminal GST; dsDNA, one strand shown
T9 sequence: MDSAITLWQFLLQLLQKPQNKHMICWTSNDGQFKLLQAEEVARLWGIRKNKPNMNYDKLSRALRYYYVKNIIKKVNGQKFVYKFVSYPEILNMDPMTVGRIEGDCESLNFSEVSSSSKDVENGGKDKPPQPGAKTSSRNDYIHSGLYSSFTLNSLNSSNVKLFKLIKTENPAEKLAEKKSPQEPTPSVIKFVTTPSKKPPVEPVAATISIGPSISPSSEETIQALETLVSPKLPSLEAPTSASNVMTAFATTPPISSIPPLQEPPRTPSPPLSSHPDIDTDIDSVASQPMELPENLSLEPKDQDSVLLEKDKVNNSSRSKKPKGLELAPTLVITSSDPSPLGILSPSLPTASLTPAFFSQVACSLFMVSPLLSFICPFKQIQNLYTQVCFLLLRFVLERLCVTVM
In short: as §1

ETV2 = target: T10, ETV2 (Homo sapiens, UniProt O00321 1-342); conditions: protein: recombinant; tags: N-terminal GST; dsDNA, one strand shown
T10 sequence: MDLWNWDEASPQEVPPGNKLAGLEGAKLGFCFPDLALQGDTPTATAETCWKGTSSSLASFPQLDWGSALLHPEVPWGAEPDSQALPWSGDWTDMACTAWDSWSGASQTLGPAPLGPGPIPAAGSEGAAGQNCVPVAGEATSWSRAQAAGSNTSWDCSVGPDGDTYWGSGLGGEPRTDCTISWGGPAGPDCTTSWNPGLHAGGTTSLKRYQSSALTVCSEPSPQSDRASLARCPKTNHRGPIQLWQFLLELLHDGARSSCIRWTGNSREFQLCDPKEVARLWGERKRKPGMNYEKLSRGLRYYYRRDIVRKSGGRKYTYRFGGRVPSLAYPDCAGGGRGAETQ
In short: as §1

ELF3 = target: T11, ELF3 (Homo sapiens, UniProt P78545 1-371); conditions: protein: recombinant; tags: N-terminal GST; dsDNA, one strand shown
T11 sequence: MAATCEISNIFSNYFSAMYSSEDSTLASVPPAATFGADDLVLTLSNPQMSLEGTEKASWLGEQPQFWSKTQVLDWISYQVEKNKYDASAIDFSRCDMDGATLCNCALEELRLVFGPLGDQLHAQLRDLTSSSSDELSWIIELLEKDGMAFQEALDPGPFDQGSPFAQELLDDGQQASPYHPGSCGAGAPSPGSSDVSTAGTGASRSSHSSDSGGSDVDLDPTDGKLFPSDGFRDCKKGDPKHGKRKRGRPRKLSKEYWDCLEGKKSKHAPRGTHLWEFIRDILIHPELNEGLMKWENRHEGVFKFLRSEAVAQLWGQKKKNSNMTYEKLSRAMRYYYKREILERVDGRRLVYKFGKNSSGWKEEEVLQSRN
In short: as §1

CRX = CRX (Homo sapiens, UniProt O43186 1-299); conditions: protein: recombinant; tags: N-terminal GST; dsDNA, one strand shown
In short: as §1

ETV1 = ETV1 (Homo sapiens, UniProt P50549 1-477); conditions: protein: recombinant; tags: N-terminal GST; dsDNA, one strand shown
In short: as §1

ELF4, sequence (Q99607 whole entry): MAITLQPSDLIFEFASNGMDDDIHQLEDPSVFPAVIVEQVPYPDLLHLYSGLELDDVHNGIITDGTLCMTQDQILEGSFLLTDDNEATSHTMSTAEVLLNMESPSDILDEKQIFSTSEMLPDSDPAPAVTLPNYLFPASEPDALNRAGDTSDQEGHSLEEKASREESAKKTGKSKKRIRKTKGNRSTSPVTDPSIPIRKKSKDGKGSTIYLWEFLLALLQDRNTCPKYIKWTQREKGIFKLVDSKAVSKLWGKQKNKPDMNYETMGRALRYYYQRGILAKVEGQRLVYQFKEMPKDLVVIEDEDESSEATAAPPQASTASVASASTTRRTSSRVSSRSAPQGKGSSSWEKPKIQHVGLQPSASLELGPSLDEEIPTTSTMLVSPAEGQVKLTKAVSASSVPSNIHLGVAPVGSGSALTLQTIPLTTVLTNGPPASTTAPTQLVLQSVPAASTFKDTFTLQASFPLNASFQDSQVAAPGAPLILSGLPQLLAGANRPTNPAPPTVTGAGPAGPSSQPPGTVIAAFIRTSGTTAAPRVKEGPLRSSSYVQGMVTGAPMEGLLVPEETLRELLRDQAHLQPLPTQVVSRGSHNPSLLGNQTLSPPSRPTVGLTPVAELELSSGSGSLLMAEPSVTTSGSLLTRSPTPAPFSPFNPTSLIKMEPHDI
CRX, sequence (O43186 whole entry): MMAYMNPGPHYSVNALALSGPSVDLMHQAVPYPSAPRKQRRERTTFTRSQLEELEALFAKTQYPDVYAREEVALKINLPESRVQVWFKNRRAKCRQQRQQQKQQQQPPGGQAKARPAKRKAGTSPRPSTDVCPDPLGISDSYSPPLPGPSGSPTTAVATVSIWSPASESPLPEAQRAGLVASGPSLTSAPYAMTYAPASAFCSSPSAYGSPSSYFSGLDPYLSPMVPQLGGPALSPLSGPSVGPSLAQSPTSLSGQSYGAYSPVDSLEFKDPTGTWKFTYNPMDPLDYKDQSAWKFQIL
HSF1, sequence (Q00613 whole entry): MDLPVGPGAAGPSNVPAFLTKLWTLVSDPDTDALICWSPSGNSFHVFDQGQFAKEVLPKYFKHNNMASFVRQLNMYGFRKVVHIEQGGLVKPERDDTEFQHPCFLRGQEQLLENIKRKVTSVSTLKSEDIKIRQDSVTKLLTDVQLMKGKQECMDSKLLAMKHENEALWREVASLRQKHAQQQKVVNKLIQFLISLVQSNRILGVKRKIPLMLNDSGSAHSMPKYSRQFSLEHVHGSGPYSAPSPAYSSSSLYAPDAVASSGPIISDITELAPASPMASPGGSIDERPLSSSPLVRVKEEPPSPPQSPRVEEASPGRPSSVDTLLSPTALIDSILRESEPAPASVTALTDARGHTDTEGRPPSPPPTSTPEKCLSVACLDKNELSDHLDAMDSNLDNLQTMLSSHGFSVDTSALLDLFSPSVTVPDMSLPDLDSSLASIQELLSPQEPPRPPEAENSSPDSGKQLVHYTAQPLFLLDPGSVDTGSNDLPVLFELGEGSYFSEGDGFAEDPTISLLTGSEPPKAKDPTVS
ELF1, sequence (P32519 whole entry): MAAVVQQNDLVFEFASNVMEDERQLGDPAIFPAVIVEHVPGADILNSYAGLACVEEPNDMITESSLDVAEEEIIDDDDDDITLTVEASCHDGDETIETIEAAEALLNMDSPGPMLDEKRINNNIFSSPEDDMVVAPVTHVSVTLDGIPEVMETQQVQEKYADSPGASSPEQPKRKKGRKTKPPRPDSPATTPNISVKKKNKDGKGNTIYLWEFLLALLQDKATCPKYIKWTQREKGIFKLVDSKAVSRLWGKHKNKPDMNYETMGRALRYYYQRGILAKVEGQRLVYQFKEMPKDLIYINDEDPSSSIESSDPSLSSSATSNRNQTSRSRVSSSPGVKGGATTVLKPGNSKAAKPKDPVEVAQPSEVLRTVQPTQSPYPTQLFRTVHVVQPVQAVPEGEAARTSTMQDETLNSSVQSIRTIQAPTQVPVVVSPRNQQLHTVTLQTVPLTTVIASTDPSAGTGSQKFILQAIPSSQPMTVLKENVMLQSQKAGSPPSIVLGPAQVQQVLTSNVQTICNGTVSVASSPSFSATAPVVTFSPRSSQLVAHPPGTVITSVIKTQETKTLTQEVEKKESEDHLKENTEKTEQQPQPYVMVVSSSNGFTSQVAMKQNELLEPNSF
ETV5, sequence (P41161 whole entry): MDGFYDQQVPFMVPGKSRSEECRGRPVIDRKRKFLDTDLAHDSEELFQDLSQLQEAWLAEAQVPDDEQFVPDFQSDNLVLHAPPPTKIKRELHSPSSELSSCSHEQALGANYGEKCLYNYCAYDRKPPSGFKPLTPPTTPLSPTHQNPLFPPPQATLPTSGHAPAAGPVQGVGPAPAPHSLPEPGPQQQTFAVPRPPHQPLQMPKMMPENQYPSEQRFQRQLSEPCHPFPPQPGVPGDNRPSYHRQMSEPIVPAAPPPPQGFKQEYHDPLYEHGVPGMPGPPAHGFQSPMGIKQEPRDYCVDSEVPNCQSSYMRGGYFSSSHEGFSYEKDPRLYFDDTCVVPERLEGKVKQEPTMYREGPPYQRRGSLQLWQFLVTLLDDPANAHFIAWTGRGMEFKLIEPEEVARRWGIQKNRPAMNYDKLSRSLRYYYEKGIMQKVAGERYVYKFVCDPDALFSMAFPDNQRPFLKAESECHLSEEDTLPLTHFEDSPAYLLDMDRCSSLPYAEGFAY
SPIB, sequence (Q01892 whole entry): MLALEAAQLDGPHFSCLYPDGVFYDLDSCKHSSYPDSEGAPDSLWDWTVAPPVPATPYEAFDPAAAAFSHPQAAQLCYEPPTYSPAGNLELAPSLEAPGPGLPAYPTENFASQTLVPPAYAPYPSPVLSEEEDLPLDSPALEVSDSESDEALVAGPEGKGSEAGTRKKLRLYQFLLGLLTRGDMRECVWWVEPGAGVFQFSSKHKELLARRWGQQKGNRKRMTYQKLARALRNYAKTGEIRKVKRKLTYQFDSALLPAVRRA
ETV1, sequence (P50549 whole entry): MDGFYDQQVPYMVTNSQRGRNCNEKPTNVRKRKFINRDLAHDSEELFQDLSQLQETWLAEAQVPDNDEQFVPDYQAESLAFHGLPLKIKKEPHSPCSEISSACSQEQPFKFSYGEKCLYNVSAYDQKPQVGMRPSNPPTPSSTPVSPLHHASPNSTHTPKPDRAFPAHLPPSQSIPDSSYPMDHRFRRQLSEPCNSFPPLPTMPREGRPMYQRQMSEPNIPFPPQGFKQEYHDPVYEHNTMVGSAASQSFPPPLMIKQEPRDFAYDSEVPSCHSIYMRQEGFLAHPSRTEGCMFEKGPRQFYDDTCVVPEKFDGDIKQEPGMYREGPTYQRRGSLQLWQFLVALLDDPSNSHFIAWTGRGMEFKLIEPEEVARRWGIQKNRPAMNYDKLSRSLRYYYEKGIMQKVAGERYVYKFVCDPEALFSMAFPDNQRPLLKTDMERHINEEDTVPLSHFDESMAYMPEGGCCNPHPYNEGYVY

Q: For TATGCT, which binding signal (FLI1) is on record?
A: 1.28 fold enrichment (6-mer frequency, TF over GST control)

Q: And the binding signal (ELK1)?
A: 1.28 fold enrichment (6-mer frequency, TF over GST control)

Q: And the binding signal (GABPA)?
A: 1.32 fold enrichment (6-mer frequency, TF over GST control)

Q: And the binding signal (ERG)?
A: 1.26 fold enrichment (6-mer frequency, TF over GST control)

Q: And the binding signal (ELF1)?
A: 1.29 fold enrichment (6-mer frequency, TF over GST control)

Q: What about the binding signal (EHF) of the same sequence?
A: 1.33 fold enrichment (6-mer frequency, TF over GST control)

Q: And the binding signal (SPI1)?
A: 1.41 fold enrichment (6-mer frequency, TF over GST control)

Q: And the binding signal (SPIB)?
A: 1.33 fold enrichment (6-mer frequency, TF over GST control)

Q: What about the binding signal (ELK3) of the same sequence?
A: 1.22 fold enrichment (6-mer frequency, TF over GST control)

Q: And the binding signal (FEV)?
A: 1.24 fold enrichment (6-mer frequency, TF over GST control)

Q: What about the binding signal (ETV5) of the same sequence?
A: 1.39 fold enrichment (6-mer frequency, TF over GST control)

Q: What about the binding signal (HSF1) of the same sequence?
A: 1.41 fold enrichment (6-mer frequency, TF over GST control)

Q: What about the binding signal (SPIC) of the same sequence?
A: 1.6 fold enrichment (6-mer frequency, TF over GST control)

Q: What about the binding signal (ELF4) of the same sequence?
A: 1.31 fold enrichment (6-mer frequency, TF over GST control)

Q: And the binding signal (ELK4)?
A: 1.4 fold enrichment (6-mer frequency, TF over GST control)

Q: What about the binding signal (ETV2) of the same sequence?
A: 1.3 fold enrichment (6-mer frequency, TF over GST control)

Q: What about the binding signal (ELF3) of the same sequence?
A: 1.37 fold enrichment (6-mer frequency, TF over GST control)

Q: What about the binding signal (CRX) of the same sequence?
A: 1.51 fold enrichment (6-mer frequency, TF over GST control)

Q: What about the binding signal (ETV1) of the same sequence?
A: 1.29 fold enrichment (6-mer frequency, TF over GST control)
